Laboratory results as given in PubChem BioAssay (EPA / NIEHS).
Inconclusive results are not listed. Calls of active or inactive are those of the source. Rule for the calls, unless noted: active = hit-call score of the fitted dose curve at least 0.9, where 1 is the maximum; inactive = score below 0.9.

Key:
[1] = CCTE_Shafer_MEA_acute_burst_percentage_std: CCTE's Neural Acute Assay for Standard Deviation of Burst Percentage, Shafer Lab (AID 2284018);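 note: fitted in the negative direction so actives lower burst percentage SD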
Outline: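 Primary rat cortical neurons on 16-electrode MEA wells were recorded 40 min at baseline (DIV 13 or 15), then 40 min after compound (0.03-40 uM), at 37 C. Well value is SD across electrodes of spikes-in-bursts/total spikes; endpoint is percent change, DMSO-referenced.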

[2] = CCTE_Shafer_MEA_acute_per_network_burst_electrodes_number_mean: CCTE's Neural Acute Assay for Mean Number of Electrodes in a Network Burst, Shafer Lab (AID 2284021);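 note: curves fitted for decreases only so hits reduce electrodes per burst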
Outline: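 Percent change from baseline in average electrode count per network burst, rat cortical cultures on 48-well MEAs; 40-min recordings each side of exposure, DIV 13 or 15; threshold 8x rms noise; DMSO as negative control.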

[3] = CCTE_Shafer_MEA_acute_cross_correlation_HWHM: CCTE's Neural Acute Assay for Cross Correlation at Half Width at Half Maximum, Shafer Lab (AID 2284026);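 note: percent change per well from pre-dose baseline in spike cross-correlogram half width; hits are a decrease in cross-correlogram half width relative to DMSO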
Outline: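 Percent change in cross-correlogram half width at half maximum, narrower meaning more synchrony, was derived per well from paired 40-min recordings before and during exposure to 0.03-40 uM compound in rat cortical cultures at 37 C.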

[4] = CCTE_Shafer_MEA_acute_synchrony_index: CCTE's Neural Acute Assay for Synchrony, Shafer Lab (AID 2284027);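 note: network synchrony index of spontaneous spiking in primary rat cortical neurons on MEAs; fitted for loss of signal so actives lower synchrony relative to DMSO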
Outline: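 Primary rat cortical neurons on 16-electrode MEA wells were recorded 40 min at baseline (DIV 13 or 15) and 40 min after compound (0.03-40 uM) at 37 C. Synchrony index (0-1) expressed as percent change from baseline, versus DMSO.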

[5] = CCTE_Shafer_MEA_acute_LDH: CCTE's Lactate Dehydrogenase Assay for Cytotoxicity in the Neural Acute Assay, Shafer Lab (AID 2284086; active = hit-call score of the fitted dose curve at least 0.9, where 1 is the maximum;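 note: active means LDH release rises above DMSO vehicle level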)
Outline: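 Primary rat cortical neurons on 48-well MEA plates, treated on day 13 or 15 post-plating. After the 40-min recording with compound, medium LDH release was read by absorbance at 490 nm. Gain of signal was fitted against DMSO negative control.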

[6] = tested on: TTR (gene 7276); assay: CCTE_GLTED_hTTR_0.125uM: CCTE's human Transthyretin (hTTR) Inhibition Assay, with 0.125uM TTR, Great Lakes Toxicology and Ecology Division (GLTED) Lab (AID 2284431);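 note: hits lower the fluorescence signal relative to DMSO baseline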
Outline: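 Activity is defined as decreased ANSA fluorescence (ex 380, em 475) from human transthyretin, 0.125uM, following 2-hour chemical exposure in a cell-free setup, with DMSO as baseline.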

[7] = CCTE_Shafer_MEA_dev_bursting_electrodes_number: CCTE's Neural Network Formation Assay for Number of Bursting Electrodes, Shafer Lab (AID 2284043; active = hit-call score of the fitted dose curve at least 0.9, where 1 is the maximum)
Outline: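 Primary rat cortical neurons were cultured on PEI-coated 48-well MEA plates (16 electrodes/well) and exposed from plating through day 12, with compound renewed at feeds on DIV 5 and 9. Electrodes bursting ≥1 per 2 min were counted on DIV 5, 7, 9, 12; trapezoidal AUC taken.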

[8] = IUF_NPC1a_proliferation_area_72hr: Leibniz Research Institute for Environmental Medicine (IUF) 72-hour Neural Progenitor Cell Proliferation Area Assay (NPC1a) (AID 2284208)
Outline: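 Measured in 3D suspension: each well held one primary hNPC sphere grown with EGF and FGF at pH 7.2-7.6. Compound stayed on for 72 h, then area was imaged; spheres lacking growth factors defined reduced proliferation.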

[9] = IUF_NPC1_viability_72hr: Viability Assessment at 72 hours in the Leibniz Research Institute for Environmental Medicine (IUF) Neural Progenitor Cell Proliferation Assay (NPC1) (AID 2284209)
Outline: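 Human fetal-cortex neural progenitor spheres (0.25–0.35 mm, one per well) grown in EGF/FGF proliferation medium at 37C, pH 7.2-7.6, exposed 72 h without renewal; viability read as alamar blue resazurin-to-resorufin fluorescence relative to DMSO.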

[10] = TAMU_PeakParms_SingleDonor1434_QT: Texas A&M University (TAMU) 1.5-hr Human Induced Pluripotent Stem Cell (iPSC)-derived Cardiomyocytes Calcium (Ca+2) Flux Assay for Cardiotoxicity: QT (decay-rise ratio) (AID 2284235; active = hit-call score of the fitted dose curve at least 0.9, where 1 is the maximum)
Outline: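 iPSC-derived cardiomyocytes (single donor 1434) dosed at 0.2, 1, 10, 100 uM final in 0.5% DMSO, 90 min at 37C. Ca2+ flux fluorescence decay/rise ratio; EC05 (5% increase versus DMSO) as POD, excluding beat-arrest and severe-notch data.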

[11] = IUF_NPC2c_oligodendrocyte_migration_120hr: Leibniz Research Institute for Environmental Medicine (IUF) 120-hour Neural Progenitor Cell Migration Assay for Oligodendrocyte Migration (NPC2c) (AID 2284297);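 note: O4-positive oligodendrocyte migration distance divided by radial glia migration distance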
Outline: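 Using fetal brain neural progenitor spheres differentiating in N2 medium at 37C, compounds were present for 120 h. Oligodendrocyte migration distance, normalized to radial glia migration, was measured from imaged O4 staining.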

[12] = IUF_NPC2a_radial_glia_migration_120hr: Leibniz Research Institute for Environmental Medicine (IUF) 120-hour Neural Progenitor Cell Migration Assay for Radial Glia Migration (NPC2a) (AID 2284298)
Outline: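 Exposure of 0.3 mm primary hNPC spheres runs day 0 to 120 h with a half-volume medium change at day 3. Fixed cells get Hoechst staining; high-content analysis of nuclear positions yields radial glia migration distance per well, compared against DMSO controls.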

[13] = IUF_NPC2a_radial_glia_migration_72hr: Leibniz Research Institute for Environmental Medicine (IUF) 72-hour Neural Progenitor Cell Migration Assay for Radial Glia Migration (NPC2a) (AID 2284299)
Outline: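 Human fetal cortex (GW 16-19) neural progenitor spheres, 0.3 mm, plated on poly-D-lysine/laminin in N2 differentiation medium with compound from day 0. Radial glia migration distance (um, sphere core edge to migration edge) measured manually in four directions on 72 h brightfield images; well mean used.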

[14] = IUF_NPC2b_neuronal_migration_120hr: Leibniz Research Institute for Environmental Medicine (IUF) 120-hour Neural Progenitor Cell Migration Assay for Neuron Migration (NPC2b) (AID 2284300)
Outline: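 Fetal human NPC spheres migrate on PDL/laminin during 120 h compound treatment; neuronal migration distance, glia-normalized, scored versus DMSO control.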

[15] = IUF_NPC3_neuronal_differentiation_120hr: Leibniz Research Institute for Environmental Medicine (IUF) 120-hour Neuronal Differentiation Assay (NPC3) (AID 2284301)
Outline: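 Primary human fetal neural progenitor spheres (GW 16-19, 0.3 mm) plated on poly-D-lysine/laminin in N2 medium, exposed from day 0 for 120 h with half-medium refresh at day 3. TUBB3+ cells as percent of Hoechst nuclei in migration area; DMSO baseline.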

[16] = IUF_NPC4_neurite_length_120hr: Leibniz Research Institute for Environmental Medicine (IUF) 120-hour Neuronal Morphology Assay for Neurite Length (NPC4) (AID 2284302)
Outline: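 Human fetal cortex (GW 16-19) neural progenitor spheres, 0.3 mm, were plated on poly-D-lysine/laminin in N2 differentiation medium and exposed from day 0 for 120 h, half-feeding at day 3. Mean TUBB3+ neurite length (µm) came from skeletonized images, relative to DMSO.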

[17] = IUF_NPC4_neurite_area_120hr: Leibniz Research Institute for Environmental Medicine (IUF) 120-hour Neuronal Morphology Assay for Neurite Area (NPC4) (AID 2284305; active = hit-call score of the fitted dose curve at least 0.9, where 1 is the maximum)
Outline: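 Human fetal cortex-derived neural progenitor spheres (0.3 mm, GW 16-19) plated on poly-D-lysine/laminin in N2 differentiation medium and exposed from day 0 for 120 h across 7 concentrations plus solvent control. Neurite area is mean pixel area per TUBB3-positive neuron via skeletonization, analysed relative to DMSO.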

[18] = IUF_NPC2-5_cytotoxicity_72hr: Cytotoxicity Assessment at 72 hours in the Leibniz Research Institute for Environmental Medicine (IUF) Neural Progenitor Cell Migration and Differentiation Assay for Cytotoxicity (NPC2-5) (AID 2284306; active = hit-call score of the fitted dose curve at least 0.9, where 1 is the maximum;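 note: LDH release into supernatant measured by resorufin fluorescence marking membrane damage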)
Outline: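 Human fetal (GW 16-19) neural progenitor spheres, 0.3 mm, plated on poly-D-lysine/laminin in N2 differentiation medium and exposed from day 0 to 7 concentrations plus solvent control (DMSO ≤0.1%). LDH-dependent resazurin-to-resorufin fluorescence in supernatant at 72 h.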

[19] = IUF_NPC2-5_cytotoxicity_120hr: Cytotoxicity Assessment at 120 hours in the Leibniz Research Institute for Environmental Medicine (IUF) Neural Progenitor Cell Migration and Differentiation Assay (NPC2-5) (AID 2284307; active = hit-call score of the fitted dose curve at least 0.9, where 1 is the maximum)
Outline: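 Membrane-integrity loss is quantified by LDH in supernatant after five days of exposure of migrating, differentiating human fetal NPC spheres; seven serially diluted concentrations are tested with DMSO kept at or below 0.1%.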

[20] = IUF_NPC2-5_cell_number_120hr: Cell Number Assessment at 120 hours in the Leibniz Research Institute for Environmental Medicine (IUF) Neural Progenitor Cell Migration and Differentiation Assay (NPC2-5) (AID 2284308);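 note: count of Hoechst-stained nuclei in migration zone around plated human neural progenitor spheres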
Outline: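 Seven-point serial dilutions plus solvent control were applied to plated 0.3 mm hNPC spheres at differentiation start, with medium half-replaced at day 3. Nuclei positive for Hoechst in the migration zone were enumerated at 120 h.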

Measured: AC50

O=c1c2ccccc2c(=O)c2c1cc(Cl)c1[nH]c3c([nH]c12)c(Cl)cc1c(=O)c2ccccc2c(=O)c13
inactive: [1] | [2] | [3] | [4] | [5]

Nc1cc(Cl)cc(Cl)c1
active: [6] 6.93 µM

Cc1ccc(OP(=O)(Oc2ccc(C)cc2)Oc2ccc(C)cc2)cc1 (tested in a mixture with another compound)
active: [1] 3.66 µM | [2] 7.68 µM | [3] 8.25 µM | [4] 6.01 µM
not listed: [6]
inactive: all other assays above

CC1CCCC1.[C-]#[O+].[C-]#[O+].[C-]#[O+].[Mn]
active: [10] 9.92 µM
inactive: [7]

CCOC(=O)COc1ccc(Cl)cc1Cl
active: [6] 19.4 µM
